Compound activity deposited in PubChem by National Center for Advancing Translational Sciences (NCATS).
HT1080NT lethal: kills 2HG-producing HT-1080-NT fibrosarcoma cells. HT-1080-NT fibrosarcoma viability, CellTiter-Glo ATP luminescence, 48 h. Potency, µM (doses to about 46.1 µM), most hits filed as cytotoxic. actives 1.6% (n = 360,000);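 note: NT is the 2HG producing partner of a matched IDH1 knockdown line; nearly all actives have a fitted effect of over 55% in size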
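A 48-hour cytotoxicity screen used HT-1080-NT cells plated 2 hours before compound delivery. ATP-based CellTiter-Glo luminescence measured viability, normalized to DMSO and no-cell controls.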
SW480 rereplic: inducers of DNA re-replication in SW480 colon cancer cells | AID 624297 | Potency, µM (doses to about 46.1 µM), hits mostly activators | actives 1.8% (n = 340,000) | SW480 DNA re-replication, Hoechst DNA content imaging, 48 h; note: nearly all actives have a fitted effect of over 55% in size
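Per well, 250 cells were exposed to pinned compound for 48 hr. Nuclear DNA was visualised with Hoechst (40 min, 37 C) and total object intensity recorded by fluorescence scanning.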
HT1080 IDH1KD tx: kills HT-1080 cells with IDH1 knockdown; HT-1080 IDH1 knockdown viability, ATP luminescence, 48 h; Potency, µM (top dose mostly 46.1 µM), most hits filed as cytotoxic; actives 2% (n = 360,000); AID 686971
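Using the IDH1-knockdown HT-1080 line run in the same batch and compound series as the NT line, viability after 48 h at 37 °C was determined by CellTiter-Glo luminescence and expressed as % activity.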
KB-3-1 tox: kills parental KB-3-1 adenocarcinoma cells. KB-3-1 viability, CellTiter-Glo ATP luminescence, 72 h. Potency, µM (series often up to 46.1 µM), actives largely listed as cytotoxic. actives 1.4% (n = 400,000). AID 1347075; note: nearly all actives have a fitted effect of over 60% in size
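Cytotoxicity measured as CellTiter-Glo luminescence after 72 h at 37 C. Compound titrations were pinned onto drug-naive KB-3-1 parental adenocarcinoma cells grown in DMEM with 10% FBS, and normalized data fitted to concentration-response curves.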
MCF10A rerep: inducers of DNA re-replication in MCF 10A breast cells | MCF 10A DNA re-replication, Hoechst nuclear intensity, 48 h | AID 624296 | Potency, µM (doses to about 46.1 µM), hits mostly activators | actives 2.9% (n = 350,000); note: nearly all actives have a fitted effect of over 50% in size
KB-V1 MDR tox: kills drug-selected multidrug resistant KB-V1 cells; AID 1347076; Potency, µM (highest dose often 46.1 µM), actives largely listed as cytotoxic; KB-V1 MDR cells viability, CellTiter-Glo, 72 h; actives 3.4% (n = 400,000); note: nearly all actives have a fitted effect of over 60% in size
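Cells of the MDR subline KB-V1 are plated, dosed with compound at multiple concentrations, and incubated 72 h at 37 degrees C; CellTiter-Glo is then added and luminescence read after 10 min.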
Of the large screens only hits and unclear results are named; the others gave an inactive call. An excerpt weighted towards active compounds, which were near 8% of everything screened. Calls come from the whole dose curve; as a rule, active = well fitted curve in the direction sought with a large enough effect; inconclusive = small, poorly fitted or top-dose-only effect, or another doubt; inactive = no such curve, though single readings can be large; an effect the other way counts as inactive or inconclusive.

CC(C)(C)NC(=O)c1cc(NC(=O)c2cccs2)cc(NC(=O)c2cccs2)c1	KB-V1 MDR tox inconclusive
O=C(CCc1nnc2ccc(NCc3ccc(Cl)cc3)nn12)NC1CCCCC1	none
C=CCOc1ccc(/C=N/O)cc1Cl	KB-3-1 tox 12µM
Cc1ccc(-c2nnc(SCC(=O)Nc3ccc(N4CCOCC4)cc3)o2)cc1	none
COc1ccc(-n2c(NC(=O)c3ccco3)c(C#N)c3nc4ccccc4nc32)cc1	SW480 rereplic 18µM, KB-3-1 tox inconclusive, MCF10A rerep 8.2µM, KB-V1 MDR tox 21µM
CCCn1c(C)cc(C(=O)COc2ccc(C)nc2[N+](=O)[O-])c1C	SW480 rereplic inconclusive, MCF10A rerep inconclusive, KB-V1 MDR tox 16µM
CCn1cc(C(=O)NCc2ccco2)c(=O)c2cc(S(=O)(=O)N3CCC(C)CC3)ccc21	HT1080NT lethal inconclusive, HT1080 IDH1KD tx inconclusive, KB-3-1 tox inconclusive, KB-V1 MDR tox 5.8µM
CN(C)c1nc(C(=O)NN)nc(N(C)C)n1	MCF10A rerep 3.66µM
CCCc1nnc(NC(=O)CCC(=O)N2CCN(Cc3ccccc3)CC2)s1	KB-3-1 tox inconclusive
CCCNS(=O)(=O)c1ccc(CCC(=O)N2CCN(c3ccc(OC)cc3)CC2)cc1	KB-V1 MDR tox 21µM
O=C(Cn1cc(COc2ccc(Br)cc2[N+](=O)[O-])nn1)c1ccc(O)cc1	SW480 rereplic 9.2µM
Nc1c(C2CCCCC2)c(=O)on1C(=O)c1ccccc1	KB-3-1 tox inconclusive, MCF10A rerep 15µM
O=C1Nc2ccccc2/C1=C/c1ccc([N+](=O)[O-])cc1	none
Cc1nnc(SCC(=O)N2CCc3ccccc3C2)n1-c1ccccc1	none
O=C(c1cccc(S(=O)(=O)NCc2ccccc2)c1)N1CCN(c2ccc(F)cc2)CC1	none (no result: KB-3-1 tox, KB-V1 MDR tox)
CCOc1ccccc1OCC(=O)NC1CCCCC1	none
COc1ccccc1Nc1nc(Cl)nc(NC(C)(C)C)n1	MCF10A rerep inconclusive, KB-V1 MDR tox inconclusive
CCSc1ccccc1C(=O)Nc1cccc(OC)c1	KB-V1 MDR tox 18µM
COc1cc(/C=N/Nc2nc(Nc3ccccc3)nc(N3CCCCC3)n2)ccc1OCC(=O)O	none
O=C(NCc1ccco1)c1cc([N+](=O)[O-])ccc1N1CCCCC1	MCF10A rerep inconclusive
COc1ccc(C(C[N+](=O)[O-])c2c(C)cc3ccccn23)cc1 (stereo unspecified)	HT1080NT lethal inconclusive, SW480 rereplic inconclusive, HT1080 IDH1KD tx inconclusive, MCF10A rerep 21µM
Cc1ccc(NC(=O)COC(=O)Cc2ccccc2)cc1S(=O)(=O)N1CCOCC1	KB-3-1 tox inconclusive
CCCCNc1c(-c2ccc(SC(C)CC)cc2)nc2ccc(Cl)cn12 (stereo unspecified)	KB-3-1 tox inconclusive, KB-V1 MDR tox inconclusive (no result: SW480 rereplic, MCF10A rerep)
CCCc1c(NC(=O)Nc2ccc(F)cc2)cnn1-c1ccc(Cl)cc1	SW480 rereplic inconclusive, KB-3-1 tox 9.2µM, MCF10A rerep inconclusive, KB-V1 MDR tox inconclusive
Cc1ccc(/C=N/NC(=O)CSc2nnc(-c3ccccc3)n2-c2ccc(Cl)cc2)o1	none
CCC(=O)NC(Nc1sc2c(c1C(=O)OC)CCC2)C(Cl)(Cl)Cl (stereo unspecified)	KB-3-1 tox inconclusive, MCF10A rerep inconclusive, KB-V1 MDR tox 23.1µM
CCOC(=O)c1c(NC(NC(C)=O)C(Cl)(Cl)Cl)sc2c1CCCC2 (stereo unspecified)	HT1080NT lethal inconclusive, KB-3-1 tox inconclusive, MCF10A rerep 20.6µM
